Laboratory results from PubChem BioAssay.

Molecular target: Fibroblast growth factor 10 (Homo sapiens) (UniProt O15520)
Assay: FGF10 binders on small-molecule microarrays, primary screen, biochemical, small-molecule microarray, 635 nm fluorescence (AID 1102)
Conditions: FGF10 binding, fluorescence 635 nm, higher = more signal

Chain of Fibroblast growth factor 10 (Homo sapiens) (O15520 whole entry, looked up): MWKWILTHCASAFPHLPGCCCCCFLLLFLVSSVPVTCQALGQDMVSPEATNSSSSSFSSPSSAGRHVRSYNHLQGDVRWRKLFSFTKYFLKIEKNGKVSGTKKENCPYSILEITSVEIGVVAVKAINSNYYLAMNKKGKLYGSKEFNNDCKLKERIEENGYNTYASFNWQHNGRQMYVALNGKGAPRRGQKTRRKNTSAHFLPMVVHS

How did the composite z-score turn out when `COc1ccc([Si](C)(C)[C@@H]2[C@@H](CC(=O)N3Cc4ccccc4C[C@H]3CO)O[C@]3(C(=O)N(C)c4ccccc43)[C@H]2C)cc1` was run?
Its composite z-score is 1.15.

With `O=C(N1CCCCC1)[C@@]1(CCS(=O)(=O)c2ccccc2)COC(c2ccc(OCCCO)cc2)=N1` as the compound, how does the composite z-score read?
Its composite z-score is 0.96.

`O=C1NC(=O)C2C1C=CC(C(O)CCc1ccccc1)N2Nc1ccc(Cl)cc1Cl` (stereo not given) was tested. Which composite z-score did it give?
The composite z-score was 0.265.

Which composite z-score does the source give for `C=CCC(OC(C)=O)[C@@H]1[C@@H](N(Cc2cc3ccccc3o2)C(=O)c2ccc(-c3ccccc3)cc2)c2cc(OCCCO)ccc2N1C(=O)c1ccc2ccccc2c1` (stereo not given in full) here?
Its composite z-score is 0.132.

Which composite z-score does the source give for `CCOC(=O)C[C@H]1[C@H](OC(=O)Cc2ccc3c(c2)OCO3)[C@@H](NC(=O)Cc2ccc(OC)cc2)c2cc(OCCCO)ccc2N1C(=O)c1ccc2ccccc2n1` here?
The composite z-score was 0.355.

`COC(=O)c1c2oc(c1C(=O)OC)C(=O)N(Cc1ccccc1)Cc1cn(nn1)C[C@H](Cc1ccccc1)NC(=O)N[C@H](CO)CC2` was tested. Which composite z-score did it give?
The composite z-score was 0.247.

Which composite z-score does the source give for `NC(N)=NCCCn1cc(CNC(=O)[C@@H](N)Cc2ccccc2)nn1` here?
The composite z-score was 0.697.

Which composite z-score does the source give for `NC(=O)N1C(=O)C2C(C1=O)C1C=C(CCCO)C2C(c2cccs2)N1Cc1cccc(OC(F)(F)F)c1` (stereo not given) here?
The composite z-score was 0.493.

For `CCOC(=O)C[C@H]1[C@H](OC(=O)c2cc3ccccc3oc2=O)[C@@H](NC(=O)Cc2ccc(OC)cc2)c2cc(OCCCO)ccc2N1C(=O)c1ccc2ccccc2n1`, which composite z-score is on record?
Its composite z-score is 1.28.

How did the composite z-score turn out when `COCCOC(=O)N1C(=O)[C@@]2(c3cc(C#CC4=CCCCC4)ccc31)[C@H](c1ccc(OCCO)cc1)N1[C@H](c3ccccc3)[C@H](c3ccccc3)OC(=O)[C@H]1[C@@H]2C(=O)NC[C@H](O)c1ccccc1` was run?
The composite z-score was 1.35.

Which composite z-score does the source give for `COC(=O)c1nc2oc1CC[C@@H](CO)NC(=O)N(C)Cc1cnnn1C[C@H](Cc1ccccc1)NC2=O` here?
Its composite z-score is -0.0412.

With `CN1C(=O)C2C=CC(C(O)COCc3ccccc3)N(N(c3ccccc3)c3ccccc3)C2C1=O` (stereo not given) as the compound, how does the composite z-score read?
Its composite z-score is 0.126.

For `COc1cc2c(cc1O)C(C)N(Cc1ccc([N+](=O)[O-])o1)CC2` (stereo not given), which composite z-score is on record?
The composite z-score was 0.675.

For `C=CCOC(=O)[C@H]1[C@@H]2C(=O)O[C@@H](c3ccccc3)[C@@H](c3ccccc3)N2[C@@H](c2ccc(OCCOC(=O)[C@@H]3C[C@@H]4C(=O)N[C@@H](CCCCN(C)C)C(=O)N4[C@@H]3c3ccc(O)cc3)cc2)[C@]12C(=O)Nc1ccccc12`, which composite z-score is on record?
Its composite z-score is 1.03.

How did the composite z-score turn out when `CCOC(=O)C1=C[C@@H](c2ccccc2)N(S(=O)(=O)c2ccc(C)cc2)[C@H]1c1ccccc1Cl` was run?
Its composite z-score is 1.29.

For `C[N+](C)(C)CCCCCCNC(=O)[C@H]1C[C@H]2C(=O)NCC(=O)N2[C@H]1c1ccc(O)cc1`, which composite z-score is on record?
Its composite z-score is 1.35.

Which composite z-score does the source give for `COc1cc(CO)cc(I)c1O[C@H]1C=C(C(=O)NCCO)C[C@@H](NCc2ccc(F)cc2)[C@@H]1O` here?
The composite z-score was 1.43.

How did the composite z-score turn out when `COC1OC[C@]2(C)[C@H]3C4=C(CN2C(=O)OC(C)(C)C)[C@H](C)C(CO)C(CO)C4CC[C@@H]13` (stereo not given in full) was run?
The composite z-score was 0.513.

For `O=C1O[C@H](c2ccccc2)[C@H](c2ccccc2)N2[C@H]1[C@@H](C(=O)Nc1nc3ccccc3s1)[C@]1(C(=O)Nc3ccc(C#CCCO)cc31)[C@H]2c1ccc(O)cc1`, which composite z-score is on record?
Its composite z-score is 0.929.

For `C=CCC(OC(C)=O)[C@@H]1[C@@H](N(Cc2cc3ccccc3o2)C(=O)Cc2ccc(F)cc2)c2cc(OCCCO)ccc2N1C(=O)c1ccc2ccccc2c1` (stereo not given in full), which composite z-score is on record?
The composite z-score was -0.234.

Which composite z-score does the source give for `OCCCC1=CC(c2ccc(CN3CCCC3)cc2)N(Cc2sc3ccccc3c2Cl)CC1` (stereo not given) here?
Its composite z-score is 1.03.

For `O=C1O[C@H](c2ccccc2)[C@H](c2ccccc2)N2[C@H]1[C@@H](C(=O)N1CCN(c3ncccn3)CC1)[C@]1(C(=O)Nc3ccc(C#CC4(O)CCCCCC4)cc31)[C@H]2c1ccc(OCCO)cc1`, which composite z-score is on record?
Its composite z-score is 1.45.

For `O=C1C2C=CC(C(O)c3ccc(Br)cc3)N(Nc3ccccc3F)C2C(=O)N1c1ccccc1` (stereo not given), which composite z-score is on record?
Its composite z-score is 0.118.

`COCCOC(=O)N1C(=O)[C@@]2(c3cc(C#CCC(C(=O)OC)C(=O)OC)ccc31)[C@H](C(=O)N1CCc3cc(OC)c(OC)cc3C1)[C@H]1C(=O)O[C@H](c3ccccc3)[C@H](c3ccccc3)N1[C@@H]2c1ccc(OCCO)cc1` was tested. Which composite z-score did it give?
The composite z-score was 1.24.

Which composite z-score does the source give for `CC(CO)N1C(=O)[C@@H]2[C@H]3C(=O)OCC=C[C@H]3OC23C=CCN(CCN2CCOCC2)C(=O)[C@@H]13` (stereo not given in full) here?
Its composite z-score is -0.199.

Which composite z-score does the source give for `C=C(COC)C(=O)CC[C@@H](OC(=O)c1cccnc1)c1ccc(OCCO)cc1` here?
The composite z-score was 1.55.

How did the composite z-score turn out when `COC(=O)[C@@]1(Cc2ccc(OC)cc2)[C@H]2c3cc(C(=O)N4CCCC4)n(Cc4cccc5ccccc45)c3C[C@H]2CN1C(=O)c1ccccc1` was run?
The composite z-score was 0.821.

With `CC(C)(C)OC(=O)CC[C@@]1(C(=O)NCc2ccccc2)N=C(c2ccc(OCCCO)cc2)O[C@@H]1c1ccccc1N=[N+]=[N-]` as the compound, how does the composite z-score read?
Its composite z-score is 1.39.

How did the composite z-score turn out when `C=CC[C@@]1(C(=O)N2CCOCC2)N=C(c2ccc(OCCCO)cc2)O[C@@H]1c1ccccc1CN=[N+]=[N-]` was run?
The composite z-score was 1.48.

`COC(=O)[C@@]1(Cc2ccc(F)cc2)[C@H]2c3cc(C(=O)N4CCCC4)n(CCc4ccc(O)c(O)c4)c3C[C@H]2CN1C(=O)c1ccccc1` was tested. Which composite z-score did it give?
The composite z-score was -0.206.

How did the composite z-score turn out when `CCOC(=O)C[C@H]1[C@H](OC(=O)c2cc3ccccc3oc2=O)[C@@H](NC(=O)c2ccc(-c3ccccc3)cc2)c2cc(OCCCO)ccc2N1C(=O)c1ccc2ccccc2n1` was run?
Its composite z-score is 0.93.

With `COc1ccc([Si](C)(C)[C@H]2[C@H](CCn3cc([C@H](O)c4ccccc4)nn3)O[C@@]3(C(=O)N(Cc4ccc(N5C(=O)c6cccc7cccc5c67)cc4)c4ccccc43)[C@@H]2C)cc1` as the compound, how does the composite z-score read?
The composite z-score was 0.324.

With `C[C@@H]1NC(=O)[C@@]23C(=O)N[C@@H](Cc4ccccc4)C2[C@H](C)[C@@]2(C)O[C@H]2C3/C=C/C/C=C\CNC(=O)[C@@H]2CCCN2C1=O` (stereo not given in full) as the compound, how does the composite z-score read?
Its composite z-score is 0.0528.

How did the composite z-score turn out when `COC(=O)[C@@]1(Cc2ccccc2)[C@H]2c3cc(C(=O)N(C)C)n(Cc4c(CO)[nH]cc(C)c4=O)c3C[C@H]2CN1C(=O)c1ccccc1` was run?
The composite z-score was 0.422.

With `COC(=O)CCCCCCC(=O)Nc1ccc(NC(=O)CCCC[P+](c2ccccc2)(c2ccccc2)c2ccccc2)cc1` as the compound, how does the composite z-score read?
The composite z-score was 1.38.
